VDR inh = blocks the human vitamin D receptor. VDR-SRC2-3 peptide fluorescence polarization, 2 h. 400,000 tested, 0.93% active. Potency, µM, actives largely listed as inhibitors. P11473
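Fluorescence polarization assay measuring small-molecule disruption of VDR binding to the coregulator peptide SRC2-3. Compounds were pin-transferred (23 nl) into the reagent mix and incubated 2 h at room temperature before reading.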
Sfp inh = Sfp phosphopantetheinyl transferase inhibition. Biochemical Sfp PPTase activity, qHTS. Potency, µM, most hits filed as inhibitors. 310,000 tested, 3.5% active. AID 1490;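 note: the enzyme is Sfp with the accession as filed and its product quenches rhodamine fluorescence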
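Compounds were incubated with enzyme (final 15 nM) for 15 min at room temperature before substrate addition started the reaction. Fluorescence at 525 nm excitation, 598 nm emission was recorded immediately and after 30 minutes.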
CCT modulator = changes cytosolic chaperonin activity; activity change, % (no concentration beside the values), hits read low; 360,000 tested, 0.3% active; purified chaperonin ATPase assay, HTRF ADP detection, 30 min; in the data active = activity change below about -30%
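Nucleotide hydrolysis assay: TRiC at 20–40 nM final (set by batch activity) with 10 uM ATP, 30 min at 37 °C, in presence of 76 uM compound. Detection by competitive ADP HTRF, 30 min ambient.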
G9a block = inhibitors of human histone lysine methyltransferase G9a. Q96KQ7. G9a H3K9 monomethylation, AlphaScreen, 2 h. Potency, µM (top dose mostly 102 µM), most hits filed as inhibitors. 350,000 tested, 8.8% active. AID 504332; note: nearly all actives have a fitted effect of over 75% in size
Target sequence (Q96KQ7 913-1193 limits assumed): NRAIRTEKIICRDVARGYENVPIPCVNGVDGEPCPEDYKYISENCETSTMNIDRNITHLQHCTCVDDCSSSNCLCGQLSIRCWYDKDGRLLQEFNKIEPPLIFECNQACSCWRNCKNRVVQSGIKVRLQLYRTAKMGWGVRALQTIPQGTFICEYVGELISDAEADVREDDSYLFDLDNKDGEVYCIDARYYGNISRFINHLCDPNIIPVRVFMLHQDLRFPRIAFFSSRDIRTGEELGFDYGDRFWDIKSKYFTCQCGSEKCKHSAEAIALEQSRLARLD
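Compounds were preincubated with 20 nM G9a for 15 min, after which biotinylated H3K9 peptide (500 nM) and SAM (20 uM) started a 2 h room-temperature reaction. Monomethylated product was quantified by antibody-based AlphaScreen chemiluminescence.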
PLK1 PBD inh = blocks phosphopeptide binding to human PLK1 polo-box domain | P53350 | Plk1 PBD binding of FITC phosphopeptide, fluorescence polarization | Potency, µM, most hits filed as inhibitors | 360,000 tested, 2.8% active; note: series mostly up to about 57 µM; nearly all actives have a fitted effect of over 65% in size
Mm-Cpn inhibitor = blocks the Methanococcus maripaludis chaperonin Mm-Cpn; purified Mm-Cpn ATPase, ADP Transcreener TR-FRET; Potency, µM (doses to about 76.9 µM), most hits filed as inhibitors; 330,000 tested, 0.031% active; AID 504842; note: nearly all actives have a fitted effect of over 80% in size
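Quantitative HTS used 25 nM Mm-CPN and 10 uM ATP in magnesium/KCl Tris buffer, pH 7.4, with 1 mM DTT. Hydrolysis ran 30 min at 37°C; ADP was read by HTRF.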
Numbers stand for hits; – = inactive; ? = inconclusive; · = no result given; [ ] = dose if it differs, or a comment. Most compounds without a hit are left out; they make up all but 10% or so of the library. Unless noted, calls come from the whole dose curve; as a rule, active = well fitted curve in the direction sought with a large enough effect; inconclusive = small, poorly fitted or top-dose-only effect, or another doubt; inactive = no such curve, though single readings can be large; an effect the other way counts as inactive or inconclusive.

SMILES | VDR inh | Sfp inh | CCT modulator | G9a block | PLK1 PBD inh | Mm-Cpn inhibitor
Cn1c(=O)n(C)c2cc(N3CCCCC3)c(NC(=O)c3c(F)cccc3F)cc21 | – | · | · | ? | · | ·
COc1ccc(-c2csc(NC(=O)c3ccoc3C)n2)cc1 | – | ? | – | 50µM | – | –
O=C1OC(c2ccccc2)=N/C1=C\C=C\c1ccco1 | – | 39.8µM | – | · | – | –
Cc1cc(C(=O)CSc2cccc[n+]2[O-])c(C)n1-c1ccccc1 | – | – | -38 | ? | – | –
CCOC(=O)c1cnc2nc[nH]n2c1=O | – | – | – | 56µM | – | –
Cc1ccc(NS(=O)(=O)c2ccc3c(c2)C(C(C)C)C(=O)N3)cc1C (stereo not given) | – | · | · | – | · | ·
COc1ccc(C(=O)Nc2nc3c(s2)CCc2cc(OC)ccc2-3)cc1 | – | · | · | 6.31µM | · | ·
COc1ccc(C2=CC3=C(Br)C(=O)C(C)(OC(=O)c4ccco4)C(=O)C3=CO2)cc1 (stereo not given) | 79µM | ? | – | ? | 9.5µM | –
O=S(=O)([O-])CCC[n+]1ccc(Oc2ccccc2)cc1 | – | – | – | 28µM | – | –
Cc1c2cnn(-c3ccccc3)c(=O)c2c(C)n1CC(=O)NCc1ccccc1Br | – | · | · | – | · | ·
COc1cc2c(cc1OC)C(C)N(C(=O)c1cc3n(n1)C(C(F)(F)F)CC(c1ccco1)N3)CC2 (stereo not given) | – | 39.8µM | – | 17.8µM | – | –
NS(=O)(=O)c1cccc(NC(=O)c2cc3ccccc3o2)c1 | – | – | – | – | 21.2µM | –
COc1ccc(CN2CCN(S(=O)(=O)c3ccccc3)CC2)cc1Br | – | – | – | 12.6µM | – | –
O=c1c(Cl)c(N2CCOCC2)cnn1-c1ncc(C(F)(F)F)cc1Cl | – | – | – | – | – | –
COC(=O)c1c(NC(=O)/C=C/c2ccco2)sc2c1CCC2 | – | – | – | – | – | –
C=CCNC(=O)c1ccc(-c2ccc([N+](=O)[O-])cc2)o1 | – | 25µM | – | ? | ? | –
CCOc1ccc(NC(=O)c2cnn3c2NC(c2ccccc2)=CC3c2cccc(OC)c2OC)cc1 (stereo not given) | – | · | · | ? | · | ·
Cc1c(N2C(=O)c3ccc(Br)cc3C2=O)c(=O)n(-c2ccccc2)n1C | ? | – | – | – | – | –
Nc1c(C(=O)Nc2cccc(Cl)c2Cl)sc2nc(-c3cccnc3)ccc12 | – | – | – | 89.1µM | – | –
O=C1C2C3C=CC(CC3)C2C(=O)N1c1ccc(Br)cc1[N+](=O)[O-] (stereo not given) | – | – | – | – | – | –
O=C(N=Nc1c(O)[nH]c2ccccc12)c1cccc(S(=O)(=O)Nc2ccccc2Cl)c1 | – | ? | – | – | 30µM | –
CC1C/C(=N/Nc2nc3ccccc3[nH]2)CC(C)(C)C1 (stereo not given) | – | – | – | – | – | –
O=C(O)c1cccc(NC(=S)NC(NC(=O)c2ccccc2[N+](=O)[O-])C(Cl)(Cl)Cl)c1 (stereo not given) | – | – | – | ? | – | –
Cn1c(N)c(C(=O)CSc2nnc(-c3c[nH]c4ccccc34)n2C2CC2)c(=O)[nH]c1=O | – | · | – | ? | – | –
COc1cccc(C(=O)CSc2nnnn2C)c1 | ? | 50.1µM | – | ? | – | –
SMILES | VDR inh | Sfp inh | CCT modulator | G9a block | PLK1 PBD inh | Mm-Cpn inhibitor
Cc1cc(=O)[nH]c(CN2CCC(c3ccccc3)CC2)n1 | – | – | – | –[12.7 µM] | – | –
N#Cc1cccc(-c2cc(NCc3ccccc3)ncn2)c1 | – | – | · | –[0.501 µM] | · | ·
COC(=O)Cc1nnc(SCC(=O)Nc2ccccc2)c2ccccc12 | 79µM | – | – | – | – | –
CCN(CC)C(=O)C(=O)c1c(-c2ccccc2)[nH]c2ccccc12 | – | – | – | – | – | –
O=C(Nc1ccc(Cl)c(Cl)c1)Nc1nccs1 | – | 56µM | – | ? | – | –
O=C1C=C(NCc2ccccc2)c2ccccc2C1=O | 2µM | 22µM | – | ? | ? | –
Cc1cccc(OCCSc2nc3ccccc3n2CC(=O)N2CCOCC2)c1 | – | · | · | – | · | ·
Cc1ccc(C)c(NC(=O)CN(C)C(=O)c2cc([N+](=O)[O-])ccc2N2CCOCC2)c1 | – | · | – | –[2.33 µM] | – | –
N#Cc1nc(-c2ccccc2F)oc1NCCc1ccccc1 | – | – | – | –[12.7 µM] | – | –
O=C(NNc1ccc([N+](=O)[O-])cc1)C1CC1c1ccccc1 (stereo not given) | – | – | – | 10µM | ? | –
COc1cccc(CNC(=O)C2CCCN(c3nnc(-n4c(C)ccc4C)s3)C2)c1OC (stereo not given) | – | · | · | – | · | ·

From PubChem BioAssay
